Measurements taken from PubChem BioAssay.
Calls of active or inactive are those of the source.

Key:
[1] = compound effects on lung adenocarcinoma cell viability – A549, calcein-AM fluorescence, 48 h, basal, profiling panel (AID 1162); conditions: higher = more signal
[2] = compound effects on differentiated 3T3-L1 adipocyte viability – cell-based, 3T3-L1 adipocytes, calcein-AM fluorescence, 48 h, basal, profiling panel (AID 1163); conditions: 3T3-L1 adipocytes viability, higher = more signal
[3] = compound effects on hepatocellular carcinoma cell viability – HepG2, calcein-AM fluorescence, 48 h, basal, profiling panel (AID 1164); conditions: higher = more signal
[4] = compound effects on multiple myeloma cell viability – MM1S, calcein-AM fluorescence, 48 h, basal, profiling panel (AID 1165); conditions: higher = more signal
[5] = calcein-AM signal in unstimulated myeloma cells – cell-based, calcein-AM fluorescence, 48 h, PK04 Diversity Set, profiling panel (AID 1166); conditions: RPMI8226 myeloma viability, higher = more signal;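 further: cells grown under basal conditions without added stimulus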
[6] = JC-1 mitochondrial signal, unstimulated HepG2 cells – cell-based, JC-1 fluorescence, 24 h, 100 nL compound, profiling panel (AID 1167); conditions: HepG2 mitochondrial potential, higher = more signal
[7] = JC-1 mitochondrial signal, unstimulated adipocytes – cell-based, JC-1 fluorescence, 3T3-L1 adipocytes, 24 h, 100 nL compound, profiling panel (AID 1168); conditions: JC-1 mitochondrial fluorescence, higher = more signal, called active from +8 up or from −8 down
[8] = JC-1 mitochondrial signal, unstimulated myeloma cells – cell-based, JC-1 fluorescence, RPMI8226, 24 h, 100 nL compound, profiling panel (AID 1169); conditions: JC-1 mitochondrial potential fluorescence, higher = more signal
[9] = JC-1 mitochondrial signal, unstimulated MM1S myeloma – cell-based, JC-1 fluorescence, 24 h, 100 nL compound, profiling panel (AID 1170); conditions: MM1S mitochondrial potential, higher = more signal
[10] = resazurin metabolic signal in A549 cells – cell-based, resazurin fluorescence, 24 h, PK04 Diversity Set, profiling panel (AID 1171); conditions: A549 viability, higher = more signal, called active from +8 up or from −8 down
Further: test concentration not given here.

Row | SMILES | z-score [1] | z-score [2] | z-score [3] | z-score [4] | z-score [5] | z-score [6] | z-score [7] | z-score [8] | z-score [9] | z-score [10]
1 | COCCCNC(=O)[C@@]1(Cc2ccccc2N=[N+]=[N-])N=C(c2ccc(OCCCO)cc2)O[C@H]1c1ccccc1CN=[N+]=[N-] | -0.603 | 1.66 | -0.456 | -1.72 | -3.93 | 3.03 | 0.557 (inactive) | -1.21 | -0.593 | -1.92 (inactive)
2 | O=C1O[C@H](c2ccccc2)[C@H](c2ccccc2)N2[C@H]1[C@@H](C(=O)N1CCN(c3ncccn3)CC1)[C@]1(C(=O)Nc3ccc(C#CCCO)cc31)[C@H]2c1ccccc1OCCO | 1.09 | 0.569 | 0.313 | -0.445 | -2.95 | 0.308 | 0.488 (inactive) | -0.794 | -0.0117 | 1.92 (inactive)
3 | [N-]=[N+]=NCc1ccccc1C[C@]1(C(=O)NCCN2CCOCC2)N=C(c2ccc(OCCCO)cc2)O[C@H]1c1ccccc1 | 0.112 | 0.117 | -0.493 | -0.338 | -1.06 | 0.871 | 0.469 (inactive) | -0.636 | -0.54 | 1.29 (inactive)
4 | O=C1C2C=CC(C(O)c3ccc(Br)cc3)N(Nc3ccccc3)C2C(=O)N1c1ccccc1 (stereo not given) | -1.17 | -1.45 | -0.5 | -1.27 | 0.134 | -1.92 | -0.711 (inactive) | -0.163 | -0.0898 | -0.201 (inactive)
5 | CN(C)C(=O)[C@@]1(CCS(=O)(=O)c2ccccc2)N=C(c2ccc(OCCCO)cc2)O[C@H]1c1ccccc1CN=[N+]=[N-] | 1.29 | 0.828 | -0.294 | -0.582 | -0.314 | 0.548 | -0.264 (inactive) | -0.114 | -1.31 | 0.712 (inactive)
6 | CCOC(=O)C[C@H]1[C@H](OC(=O)Cc2ccc3c(c2)OCO3)[C@@H](NC(=O)c2ccccc2)c2cc(OCCCO)ccc2N1C(=O)c1ccccc1 | -0.11 | 0.232 | 1.52 | -0.266 | 0.503 | 0.614 | 0.746 (inactive) | 0.684 | -0.96 | 0.323 (inactive)
7 | COC(=O)[C@@]1(Cc2ccc(OC)cc2)[C@H]2c3cc(C(=O)N(C)C)n(Cc4cc(F)c(F)c(F)c4)c3C[C@H]2CN1C(=O)c1ccccc1 | -1.81 | 0.745 | -0.909 | -1.59 | -2.93 | 3.22 | -0.149 (inactive) | -0.863 | -0.971 | -1.48 (inactive)
8 | COc1ccc([Si](C)(C)[C@H]2[C@H](CCO)O[C@@]3(C(=O)N(Cc4cccc(N5CCOC5=O)c4)c4ccccc43)[C@@H]2C)cc1 | -0.162 | -0.824 | -0.925 | -2.43 | -3.25 | -0.0995 | 2.01 (inactive) | -1.09 | -1.79 | -2.22 (inactive)
9 | C[C@]12C(=O)N(CCCO)[C@@H]3C(=O)N(c4ccc(Cl)cc4)CC=CC31O[C@@H]1/C=C\CCCOC(=O)C12 (stereo not given in full) | 0.348 | 0.922 | -0.114 | 0.14 | -0.191 | -0.665 | -1.25 (inactive) | -0.0538 | 1.18 | -0.0576 (inactive)
10 | C=C(/C(=C/C[C@@H](OC(=O)c1ccncc1)c1cccc(OCCO)c1)c1cc(C(=O)OC)ccc1OC)C(C)C | 1.49 | 0.358 | 1.21 | -2.98 | -2.77 | 2.71 | 0.544 (inactive) | -0.303 | -1.02 | 0.804 (inactive)
11 | C=C(CCCC)/C(=C/C[C@@H](OC(=O)c1ccncc1)c1ccccc1OCCO)c1cc(C(=O)OC)ccc1OC | 0.0198 | 0.725 | 0.949 | -3.26 | -3.93 | 2.84 | -0.188 (inactive) | -0.497 | -1.14 | 0.17 (inactive)
12 | Cc1ccc(S[C@]2(C(=O)NCCN3CCOCC3)CC(=O)N(C3Cc4ccccc4C3)[C@@H]2c2ccc(CO)cc2)cc1 | -0.215 | -0.143 | -0.619 | -0.0655 | 0.0047 | 0.699 | 0.242 (inactive) | 0.794 | -0.0188 | 0.665 (inactive)
13 | O=C1c2ccccc2[C@](Cc2ccccc2I)(C(=O)NCC(F)(F)F)[C@H](c2ccc(CO)cc2)N1Cc1ccccc1 | 0.535 | 0.489 | 0.43 | -0.441 | -1.67 | -0.0706 | -0.0813 (inactive) | -0.332 | -0.645 | 1.1 (inactive)
14 | C=CCN1C(=O)[C@@]2(O[C@@H](CCn3cc([C@H](O)c4ccccc4)nn3)[C@H]([Si](C)(C)c3ccc(OC)cc3)[C@H]2C)c2cc(NC(=O)c3ccc(OC)cc3)ccc21 | -0.219 | -0.143 | -0.671 | -1.84 | -1.69 | -0.117 | -1.06 (inactive) | -0.991 | -0.641 | -2.43 (inactive)
15 | CC(C)(C)OC(=O)CC[C@]1(C(=O)O)COC(c2ccc(OCCCO)cc2)=N1 | -0.0651 | -2.83 | 0.218 | -0.97 | 0.151 | -0.924 | -0.564 (inactive) | -0.812 | 0.148 | -0.135 (inactive)
16 | Cc1cc(C)c(C(O)C2C=CC3C(=O)N(c4ccccc4)C(=O)C3N2Nc2ccc([N+](=O)[O-])cc2)c(C)c1 (stereo not given) | -0.308 | 1.09 | -0.0308 | -0.86 | -0.662 | -1.95 | -3.61 (inactive) | -0.367 | -1.04 | 0.634 (inactive)
17 | CC(C)N1CC=CC23O[C@@H]4C=CCOC(=O)[C@@H]4[C@H]2C(=O)N(CCCCCCO)[C@@H]3C1=O (stereo not given in full) | 0.0698 | 0.105 | -0.684 | 1.17 | 0.255 | -0.202 | -0.109 (inactive) | 0.0854 | -0.249 | 0.64 (inactive)
18 | NC(=O)[C@H]1[C@@H]2C(=O)O[C@@H](c3ccccc3)[C@@H](c3ccccc3)N2[C@@H](c2ccc(O)cc2)[C@]12C(=O)Nc1ccc(C#CC3(O)CCCCCC3)cc12 | 0.205 | 1.54 | 0.961 | -1.13 | -4.08 | -1.39 | -0.575 (inactive) | -0.808 | -0.184 | 0.995 (inactive)
19 | C=CCC(OC(C)=O)[C@@H]1[C@@H](N(Cc2ccc(-c3ccccc3)cc2)C(=O)Cc2ccc(OC)cc2)c2cc(OCCCO)ccc2N1C(=O)c1ccc(-c2ccccc2)cc1 (stereo not given in full) | 0.817 | 0.397 | 1.3 | 0.366 | 0.368 | 3.34 | 0.269 (inactive) | 0.298 | 0.494 | 1.21 (inactive)
20 | COc1ccccc1CN1C(=O)c2ccccc2[C@](Cc2ccccc2I)(C(=O)NCCN2CCOCC2)[C@@H]1c1ccc(CO)cc1 | 0.0739 | 0.937 | 1.26 | -1.17 | -2.74 | 2.25 | 0.833 (inactive) | -0.673 | -0.454 | -1.83 (inactive)
21 | CN(C)C(=O)[C@@]1(CCC(=O)OC(C)(C)C)COC(c2ccc(OCCCO)cc2)=N1 | 0.236 | -0.417 | 0.306 | 0.0475 | 0.0972 | -0.868 | 0.0942 (inactive) | 0.0733 | -1.14 | 0.594 (inactive)
22 | CC1(C)[C@@H]2CC(C(O)C3C=CC4C(=O)N(c5ccccc5)C(=O)C4N3Nc3ccccc3F)=C[C@@H]1C2 (stereo not given in full) | 0.604 | -0.297 | -0.0679 | 0.848 | 0.219 | -0.424 | -1.07 (inactive) | 0.157 | -1.41 | 1.01 (inactive)
23 | CN(C)C(=O)[C@@]1(Cc2ccccc2N=[N+]=[N-])N=C(c2ccc(OCCCO)cc2)O[C@H]1c1ccccc1N=[N+]=[N-] | -0.0639 | 1.45 | -1.38 | -3.16 | -4.47 | 1.45 | 0.918 (inactive) | -1.26 | -1.03 | -0.406 (inactive)
24 | COc1ccc(CCNC(=O)[C@@H]2c3ccccc3C(=O)N(Cc3ccccc3C(F)(F)F)[C@H]2c2ccc(CO)cc2)cc1 | 0.0059 | -0.513 | 0.106 | -0.601 | -0.0978 | 1.2 | 0.996 (inactive) | -0.667 | 0.00958 | 2.22 (inactive)
25 | C=CCC(OC(C)=O)[C@@H]1[C@@H](N(Cc2ccc(-c3cccc(C(F)(F)F)c3)o2)C(=O)c2cccc3ccccc23)c2cc(OCCCO)ccc2N1C(=O)c1ccc(-c2ccccc2)cc1 (stereo not given in full) | 0.558 | 0.865 | -0.382 | -1.04 | -1.23 | 2.41 | -2.44 (inactive) | 0.00531 | 0.988 | -0.93 (inactive)
26 | COc1ccc(C(=O)Nc2ccc3c(c2)[C@]2(O[C@@H](CCO)[C@H]([Si](C)(C)c4ccc(OC)cc4)[C@H]2C)C(=O)N3Cc2ccccc2)cc1 | -1.34 | 1.39 | -2.56 | -2.64 | -2.99 | 0.00933 | -0.0069 (inactive) | -0.965 | -0.497 | -2.42 (inactive)
27 | CCCC=C(CCC)[C@@H](NS(=O)(=O)c1ccccc1)c1ccc(C(F)(F)F)cc1 | -2.27 | -0.287 | -2.34 | -2.55 | -4.06 | -3.56 | -0.634 (inactive) | -0.981 | -2.47 | -0.795 (inactive)
28 | COC(=O)c1ccc(OC)c(/C=C\CC(CCc2ccccc2)OC(C)=O)c1 (stereo not given) | -0.349 | -0.191 | -0.349 | -1.35 | 0.346 | -1.3 | -0.459 (inactive) | -0.48 | 0.893 | 0.671 (inactive)
29 | COC(=O)[C@@]1(Cc2ccc(F)cc2)[C@H]2c3cc(C(=O)N(C)C)n(Cc4ccc(C)c(F)c4F)c3C[C@H]2CN1C(=O)c1ccccc1 | 0.674 | -0.609 | 1.03 | -0.144 | 0.299 | 3.29 | 0.157 (inactive) | 0.299 | -0.605 | 0.0638 (inactive)
